Compound activity from PubChem BioAssay.
G9a inh = inhibitors of human histone lysine methyltransferase G9a. Q96KQ7. G9a H3K9 monomethylation, AlphaScreen, 2 h. Potency, µM (top dose mostly 102 µM), inactives show at the top dose activity, negative = inhibition, most hits filed as inhibitors. actives 8.8% (n = 350,000); also: % is scaled to controls: 0 for no effect and ±100 for the full control effect; nearly all actives have a fitted effect of over 75% in size
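Methyltransferase reactions run at room temperature for 2 h (20 nM enzyme, 500 nM biotin-H3K9 peptide, 20 uM SAM) after a 15 min compound preincubation; product detected by AlphaScreen beads and anti-H3K9me1 antibody.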
HP1b binding inh = HP1-beta chromodomain-methylated histone interaction inhibition. P83916. AlphaScreen HP1-beta / biotin-H3K9me3 peptide binding. Potency, µM (highest dose often 114 µM), for the others: top-dose activity change, negative = inhibition, actives largely listed as inhibitors. actives 0.56% (n = 390,000). AID 540317; also: nearly all actives have a fitted effect of over 70% in size
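Compound inhibition of the preformed complex between 50 nM HP1-beta and 50 nM biotinylated H3K9me3 peptide was read by AlphaScreen. Buffer was PBS pH 7.4 with 0.01% Tween-20. Incubations ran 30 min at room temperature, with 10 ug/mL donor/acceptor beads.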
BAZ2B block = BAZ2B (human) inhibition; Q9UIF8; AlphaScreen BAZ2B-H3K14Ac peptide displacement; Potency, µM (titrated, usually from 114 µM), for the others: at the highest dose activity change, negative = inhibition, most hits filed as inhibitors; actives 4.4% (n = 360,000); AID 504333; also: % is scaled to controls: 0 for no effect and ±100 for the full control effect; nearly all actives have a fitted effect of over 60% in size
Target sequence (Q9UIF8 whole entry, looked up): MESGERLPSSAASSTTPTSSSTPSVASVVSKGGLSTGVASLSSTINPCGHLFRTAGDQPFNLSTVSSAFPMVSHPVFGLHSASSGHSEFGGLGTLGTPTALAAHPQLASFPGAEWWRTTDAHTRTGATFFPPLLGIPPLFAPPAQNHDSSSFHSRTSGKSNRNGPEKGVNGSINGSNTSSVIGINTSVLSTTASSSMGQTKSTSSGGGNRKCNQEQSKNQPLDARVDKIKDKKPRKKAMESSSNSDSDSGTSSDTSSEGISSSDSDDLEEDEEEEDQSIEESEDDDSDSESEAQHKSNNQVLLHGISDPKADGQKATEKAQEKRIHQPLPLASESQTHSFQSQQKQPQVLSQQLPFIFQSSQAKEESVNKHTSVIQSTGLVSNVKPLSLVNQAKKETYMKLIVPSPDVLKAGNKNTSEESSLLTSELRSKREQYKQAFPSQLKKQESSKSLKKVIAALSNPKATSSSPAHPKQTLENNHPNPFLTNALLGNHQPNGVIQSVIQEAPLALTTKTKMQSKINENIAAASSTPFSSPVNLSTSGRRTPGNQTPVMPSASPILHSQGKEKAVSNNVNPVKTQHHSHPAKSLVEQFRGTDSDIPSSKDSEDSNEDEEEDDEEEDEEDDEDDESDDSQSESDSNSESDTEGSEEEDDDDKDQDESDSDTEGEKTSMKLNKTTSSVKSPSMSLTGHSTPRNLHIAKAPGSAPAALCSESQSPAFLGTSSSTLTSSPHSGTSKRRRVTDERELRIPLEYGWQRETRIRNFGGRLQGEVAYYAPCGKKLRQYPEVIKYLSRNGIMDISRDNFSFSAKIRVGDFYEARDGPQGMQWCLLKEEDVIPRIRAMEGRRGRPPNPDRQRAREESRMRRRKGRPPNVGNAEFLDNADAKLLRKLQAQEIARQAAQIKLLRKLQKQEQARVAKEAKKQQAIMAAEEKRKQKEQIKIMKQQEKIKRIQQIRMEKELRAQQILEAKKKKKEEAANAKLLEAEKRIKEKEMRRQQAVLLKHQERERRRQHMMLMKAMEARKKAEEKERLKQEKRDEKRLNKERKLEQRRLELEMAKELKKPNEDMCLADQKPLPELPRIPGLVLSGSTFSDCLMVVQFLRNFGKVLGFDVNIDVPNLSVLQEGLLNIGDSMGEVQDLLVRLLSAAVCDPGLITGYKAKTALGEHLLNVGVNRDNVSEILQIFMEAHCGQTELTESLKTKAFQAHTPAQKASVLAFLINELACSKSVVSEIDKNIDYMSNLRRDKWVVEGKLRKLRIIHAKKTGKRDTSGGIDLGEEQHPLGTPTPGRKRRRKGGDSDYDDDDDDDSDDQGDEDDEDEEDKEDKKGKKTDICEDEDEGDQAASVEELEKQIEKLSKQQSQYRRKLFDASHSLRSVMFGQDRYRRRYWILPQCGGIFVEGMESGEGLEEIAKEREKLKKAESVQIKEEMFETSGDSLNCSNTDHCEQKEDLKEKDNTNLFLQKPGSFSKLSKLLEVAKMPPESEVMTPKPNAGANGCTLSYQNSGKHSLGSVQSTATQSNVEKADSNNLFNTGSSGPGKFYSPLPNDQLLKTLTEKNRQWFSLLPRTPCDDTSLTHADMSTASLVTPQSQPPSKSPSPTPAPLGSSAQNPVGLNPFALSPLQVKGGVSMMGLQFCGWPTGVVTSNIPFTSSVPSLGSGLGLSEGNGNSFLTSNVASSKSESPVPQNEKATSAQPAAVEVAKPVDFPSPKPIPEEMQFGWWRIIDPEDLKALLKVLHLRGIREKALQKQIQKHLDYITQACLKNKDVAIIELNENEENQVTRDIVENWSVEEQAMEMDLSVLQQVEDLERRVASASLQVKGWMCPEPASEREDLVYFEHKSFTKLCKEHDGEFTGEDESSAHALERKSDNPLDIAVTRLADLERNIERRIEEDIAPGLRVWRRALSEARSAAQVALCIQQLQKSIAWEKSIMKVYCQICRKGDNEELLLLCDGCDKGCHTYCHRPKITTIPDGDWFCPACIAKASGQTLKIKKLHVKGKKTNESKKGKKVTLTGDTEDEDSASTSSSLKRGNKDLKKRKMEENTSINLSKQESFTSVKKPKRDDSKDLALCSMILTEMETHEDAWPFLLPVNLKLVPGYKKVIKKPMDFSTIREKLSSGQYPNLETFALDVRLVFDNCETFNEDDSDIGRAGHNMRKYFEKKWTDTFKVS
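Compounds, titrated to a top concentration of 110 uM, were incubated 30 min at room temperature with preformed BAZ2B/acetyl-K14 H3 peptide complex (50 nM each). Proximity signal was measured by AlphaScreen after 20 min with beads.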
JMJD2A Tudor inh = blocks the human JMJD2A Tudor domain. O75164. AlphaScreen JMJD2A-Tudor / H3K4me3 peptide binding. actives 4.4% (n = 390,000). Potency, µM (titrated, usually from 114 µM), for the others: at the highest dose activity change, negative = inhibition, usual class: inhibitors; also: % is scaled to controls: 0 for no effect and ±100 for the full control effect; nearly all actives have a fitted effect of over 50% in size
Sfp inh = inhibitors of Bacillus subtilis Sfp phosphopantetheinyl transferase; Biochemical Sfp PPTase activity, qHTS; Potency, µM, for inactives: largest response in the series, negative = inhibition, hits mostly inhibitors; actives 3.5% (n = 310,000); AID 1490;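 also: the enzyme is Sfp with the accession as filed and its product quenches rhodamine fluorescence; 0% = enzyme reaction without inhibitor and -100% = no enzyme wells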
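Step 1, compound plus 15 nM Sfp-PPTase, 15 min, room temperature. Step 2, add rhodamine-CoA (5 uM) and BHQ-2-YbbR (12.5 uM). Step 3, read 525/598 nm fluorescence at 0 and 30 min.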
TDP1 inh = blocks human tyrosyl-DNA phosphodiesterase 1. Q9NUW8. recombinant TDP1, AlphaScreen DNA substrate cleavage. Potency, µM (highest dose often 130 µM), inactives show at the top dose activity change, negative = inhibition, hits mostly inhibitors. actives 0.28% (n = 350,000). AID 485290; also: % is scaled to controls: 0 for no effect and ±100 for the full control effect; nearly all actives have a fitted effect of over 40% in size
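Tdp1 1 nM final; 15 min RT w/ cpd; substrate 15 nM, 5 min; beads 10 ug/ml, 10 min; AlphaScreen read. Neg ctrl: no enzyme.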
Numbers without * were called inactive; ? = inconclusive; . = no result given; [ ] = another dose, or the depositor's remark. An excerpt weighted towards active compounds, which were near 12% of everything screened. Calls follow the shape of the dose curve; as a rule, active = well fitted curve in the direction sought with a large enough effect; inconclusive = small, poorly fitted or top-dose-only effect, or another doubt; inactive = no such curve, though single readings can be large; an effect the other way counts as inactive or inconclusive. Potency is read from the fitted curve at half-maximal effect.

SMILES	G9a inh	HP1b binding inh	BAZ2B block	JMJD2A Tudor inh	Sfp inh	TDP1 inh
COc1cccc(C(=O)C(=O)c2cccc(OC)c2OC)c1OC	.	8%[57 µM]	.	-19%	.	.
Fc1ccc(-c2n[nH]c(=S)n2CC2CCCO2)cc1 (stereo not drawn)	2.8µM*	6%	-37%	-4%[11.4 µM]	-26%	-2%
CC1CC(=O)Nc2ccccc2N1S(=O)(=O)c1ccccc1 (stereo not drawn)	-23%[59 µM]	-3%	37%	18µM*	-17%	8%
Cc1ccc(NC(=S)N(CCN(C)C)C(C)c2cccnc2)cc1 (stereo not drawn)	1%[59 µM]	7%	-13%	-27%	12%	0%
Cc1cnc(NC(=O)c2cncc(Br)c2)s1	0%	47%	-11%	-2%	-2%	5%
COc1ccc(CNc2ncnc3c2nc2n3CCCC2)cc1	-25%[59 µM]	30%	-1%	-11%	.	4%
CN(C)c1ccc(C(c2nnnn2C(C)(C)C)N2CCc3ccccc3C2)cc1 (stereo not drawn)	40µM*	.	?	.	-12%	3%
Cc1ccc(S(=O)(=O)Cc2ccc(C(=O)N3CCN(Cc4ccccc4)CC3)o2)cc1	45µM*	.	50µM*	.	-15%	-4%
Cc1noc(-c2ccc(N3CCCCC3C)c([N+](=O)[O-])c2)n1 (stereo not drawn)	?	46%	-36%	-20%	.	3%
COC(=O)c1ccccc1NC(=O)c1noc2c1CCCC2	7%[12.7 µM]	61%	7%	26%	1%	4%
C=CCn1c(=O)c(CCC(=O)Nc2ccc(N3CCOCC3)cc2)nc2cc(C(F)(F)F)ccc21	.	-21%	-8%	35µM*	4%	0%
Cc1cc(S(=O)(=O)N(Cc2ccccn2)Cc2ccco2)ccc1-n1cnnn1	25µM*	11%	?	-27%	7%	4%
CCOc1ccccc1NC(=O)c1c(NC(=O)c2ccccc2C)sc2c1CCC(C)C2 (stereo not drawn)	14µM*	15%	4%	-12%	.	2%[12.3 µM]
COc1ccc(C(=O)NC(=S)N(C)C2CCCCC2)cc1Br	16%	9%	?	?	2%	6%
CCN1CCN(c2cc(C)c3cc(NC(=S)N4CC(C)CC(C)C4)ccc3n2)CC1 (stereo not drawn)	35µM*	1%	?	-35%	0%	1%
O=C(COc1ccc(Cl)cc1)NCCCNC(=O)c1ccncc1	0%	35%	-2%	-4%	8%	0%[0.0935 µM]
Cc1ccc(NC(=O)CSc2nc(-c3ccco3)nc3cc(=O)[nH]n23)cc1	9%[59 µM]	8%	-37%	-26%	.	0%
O=C(O)c1cccc(N/N=C/c2cc(Br)cc(Br)c2O)c1	?	-17%	?	?	9%	6%
Cc1ccc(C)c(CN2C(=O)c3ccccc3S(=O)(=O)c3ccc(C(=O)N4CCN(C)CC4)cc32)c1	2%[59 µM]	4%[57 µM]	89µM*	-17%	9%	6%
CC(C)Cc1ccc(S(=O)(=O)Nc2cccnc2)cc1	18%	43%	-8%	-3%	11%	.
CCCN1CCC2(CC1)NC(C(=O)O)Cc1c2[nH]c2ccccc12 (stereo not drawn)	14µM*	13%	?	-9%	-13%	.
COc1ccc(-c2cccc(NS(=O)(=O)c3cccc([N+](=O)[O-])c3)c2)nn1	?	-11%	3%	-22%	.	6%
O=C(Nc1cccs1)NC1CCCC1	32µM*	0%	-32%	-25%	-7%	-1%
C=CSc1sc(Cl)c(N2CCOCC2)c1[N+](=O)[O-]	-106%[59 µM]	50µM*	14µM*	50µM*	?	3%
O=C(N/N=C/c1cc(Br)c(O)c(Br)c1O)c1ccc2c(c1)OCCO2	?	-3%	45µM*	40µM*	?	4%
SMILES	G9a inh	HP1b binding inh	BAZ2B block	JMJD2A Tudor inh	Sfp inh	TDP1 inh
O=C(Nc1ccc(F)cc1)C(=O)c1c(O)[nH]c2ccc([N+](=O)[O-])cc12	32µM*	-17%	?	?	?	7%
CCN(CC)S(=O)(=O)c1ccc(NC(=O)C2COc3ccccc3O2)cc1 (stereo not drawn)	20%	14%	-6%	-8%	?	5%
Cc1cc2nc3c(=O)n(C)c(=O)n(C)c3nc2cc1N=CN(C)C	16µM*	16%	3%	-12%	.	-1%
CCN1CCN(c2ncc3c(n2)CCN(Cc2ccc(Br)s2)C3)CC1	3%[12.7 µM]	38%	-30%	-22%	.	9%
S=c1nc[nH]c2c1sc1nc(N3CCOCC3)c3c(c12)CCCC3	-3%[59 µM]	-19%	?	-30%	8%	3%
CN(C)S(=O)(=O)c1ccc(C(=O)NCc2nnc(SCC(=O)c3ccccc3)o2)cc1	.	12%	21%	-3%	-5%	1%
COc1ccc(/C=C/C(=O)c2ccc(OC)cc2OC)cc1	5%[12.7 µM]	33%	-11%	-11%	-7%	10%
Brc1ccc(OCCCCN2CCCCC2)cc1	.	18%	7%	-13%	3%	-1%
Cc1cc(C)c(C)c(OCCOCCN2CCN(C)CC2)c1	?	4%	?	-21%	1%	-4%
Nc1ccc(-c2n[nH]c(=O)c3ccccc23)cc1N	8.9µM*	-11%	-12%	-32%	14µM*	4%
Cc1cc(C)cc(C(=O)NC(CC(N)=O)c2ccc(N3CCC(Cc4ccccc4)CC3)c([N+](=O)[O-])c2)c1 (stereo not drawn)	50µM*	20%	?	-20%	2%	.
N#Cc1c(SCC(=O)Nc2ccc(C(F)(F)F)cc2)sc2c(O)cc(=O)[nH]c12	?	11%	3%	-21%	?	12%
Cc1ncc(CO)c(/C=N/NC(=O)c2cc(O)c(O)c(O)c2)c1O	?	.	10µM*	.	20µM*	?
CC(C)Oc1ccc(Cc2cnc(=S)[nH]c2N)cc1	50µM*	40%	-18%	-15%	4%	2%
COc1cc2c(cc1OC)CN(Cc1cc(OC)c(O)c(OC)c1)CC2	32µM*	57%	-11%	-3%	3%	5%
Cn1c(-c2ccccc2)cnc1NCc1ccc(F)cc1	.	?	?	35µM*	-32%	.
CCCc1nc(SCc2cccnc2)c2c(=O)n(C)c(=O)n(C)c2n1	-43%[59 µM]	33%	0%	-8%	-22%	7%
CCC(C)NC(=O)c1ccc2c(c1)N=C(C)c1cc(C)ccc1S2 (stereo not drawn)	?	13%	-26%	-20%	.	-5%
